This note sets out measurements from PMC7862700, “An all-to-all approach to the identification of sequence-specific readers for epigenetic DNA modifications on cytosine”.

Holding throughout (assay): DAPPL (digital affinity profiling via proximity ligation, sequencing); 10 mM Tris-HCl pH 7.5, 50 mM NaCl, 1 mM DTT, 4% glycerol, room temperature, 30 min; GST-TFs on glutathione beads, 16-mer random dsDNA library, 0.1% formaldehyde crosslink after washing; high values mean tight binding
Assay [1] addresses T1, FLI1 (Homo sapiens, UniProt Q01543 1-452).
T1 sequence: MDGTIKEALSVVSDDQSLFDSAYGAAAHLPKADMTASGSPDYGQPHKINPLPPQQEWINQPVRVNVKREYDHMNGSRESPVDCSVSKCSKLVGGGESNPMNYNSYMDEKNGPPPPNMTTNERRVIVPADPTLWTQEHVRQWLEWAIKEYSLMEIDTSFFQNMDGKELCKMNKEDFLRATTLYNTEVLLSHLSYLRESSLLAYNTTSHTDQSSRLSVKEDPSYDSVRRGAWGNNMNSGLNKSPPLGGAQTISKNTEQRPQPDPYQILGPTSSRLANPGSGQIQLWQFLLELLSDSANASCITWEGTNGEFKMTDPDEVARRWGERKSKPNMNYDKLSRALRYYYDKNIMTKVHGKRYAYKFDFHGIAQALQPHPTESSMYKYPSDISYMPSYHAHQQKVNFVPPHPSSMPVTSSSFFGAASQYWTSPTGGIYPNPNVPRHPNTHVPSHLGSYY
To be noted: protein: recombinant; tags: N-terminal GST; dsDNA, one strand shown. The procedure, abridged:
(§1)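 Binding signal is defined as a hexamer's read frequency for one factor over its frequency for the tag-only sample. To obtain reads, GST-fused human transcription factors were expressed in yeast, captured on glutathione beads, barcoded with DNA and pooled with that sample. Pools met 200 nmole of a 16-mer random double-stranded DNA library in Tris/NaCl/DTT/glycerol buffer for 30 min at room temperature before washing, 0.1% formaldehyde crosslinking, proximity ligation (BsaI/T4 ligase, 1 h, 37 °C), PCR and Illumina NextSeq500 sequencing.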

The target of assay [2] is T2, ELK1 (Homo sapiens, UniProt P19419 1-428).
T2 sequence: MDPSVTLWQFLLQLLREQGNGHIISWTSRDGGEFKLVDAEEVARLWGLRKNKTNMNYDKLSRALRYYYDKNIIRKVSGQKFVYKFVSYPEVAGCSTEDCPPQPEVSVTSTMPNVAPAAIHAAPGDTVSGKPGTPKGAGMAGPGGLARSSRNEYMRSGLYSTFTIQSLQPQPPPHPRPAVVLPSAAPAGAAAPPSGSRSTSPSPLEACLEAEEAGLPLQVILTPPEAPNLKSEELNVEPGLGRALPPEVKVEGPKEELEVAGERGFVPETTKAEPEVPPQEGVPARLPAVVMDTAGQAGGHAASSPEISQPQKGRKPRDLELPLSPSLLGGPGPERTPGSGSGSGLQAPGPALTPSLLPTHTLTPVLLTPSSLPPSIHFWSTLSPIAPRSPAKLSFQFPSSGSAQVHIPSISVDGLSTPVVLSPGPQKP
To be noted: protein: recombinant; tags: N-terminal GST; dsDNA, one strand shown. The procedure, abridged:
as §1

Assay [3] concerns the target T3, GABPA (Homo sapiens, UniProt Q06546 1-454).
T3 sequence: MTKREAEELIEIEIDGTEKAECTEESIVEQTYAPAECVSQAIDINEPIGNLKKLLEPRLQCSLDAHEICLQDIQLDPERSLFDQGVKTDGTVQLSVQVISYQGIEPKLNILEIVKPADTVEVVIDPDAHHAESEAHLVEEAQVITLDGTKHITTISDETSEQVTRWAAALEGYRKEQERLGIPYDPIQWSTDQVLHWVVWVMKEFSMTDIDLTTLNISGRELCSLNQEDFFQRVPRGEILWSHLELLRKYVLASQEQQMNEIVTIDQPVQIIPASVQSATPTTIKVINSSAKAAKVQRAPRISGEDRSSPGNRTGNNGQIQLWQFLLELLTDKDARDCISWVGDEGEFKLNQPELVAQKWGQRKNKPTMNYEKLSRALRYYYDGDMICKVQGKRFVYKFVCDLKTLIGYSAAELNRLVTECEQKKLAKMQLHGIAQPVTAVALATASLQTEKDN
To be noted: protein: recombinant; tags: N-terminal GST; dsDNA, one strand shown. In a few lines: as §1

Assay [4] addresses T4, ERG (Homo sapiens, UniProt P11308 1-479).
T4 sequence: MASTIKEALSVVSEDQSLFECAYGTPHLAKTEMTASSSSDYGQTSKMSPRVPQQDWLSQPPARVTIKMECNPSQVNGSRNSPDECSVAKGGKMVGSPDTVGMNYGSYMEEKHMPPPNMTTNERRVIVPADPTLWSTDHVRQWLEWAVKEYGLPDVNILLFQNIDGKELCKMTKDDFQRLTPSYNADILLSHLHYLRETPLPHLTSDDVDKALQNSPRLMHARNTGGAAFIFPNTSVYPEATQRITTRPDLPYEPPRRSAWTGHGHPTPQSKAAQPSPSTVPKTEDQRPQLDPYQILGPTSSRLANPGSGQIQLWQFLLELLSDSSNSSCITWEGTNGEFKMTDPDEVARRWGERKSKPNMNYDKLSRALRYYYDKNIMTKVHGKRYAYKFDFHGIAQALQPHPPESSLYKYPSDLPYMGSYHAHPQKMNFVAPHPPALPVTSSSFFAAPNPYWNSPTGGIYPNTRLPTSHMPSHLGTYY
To be noted: protein: recombinant; tags: N-terminal GST; dsDNA, one strand shown. The procedure, abridged:
as §1

Assay [5] concerns the target ELF1 (Homo sapiens, UniProt P32519 1-619). To be noted: protein: recombinant; tags: N-terminal GST; dsDNA, one strand shown. The procedure, abridged: as §1
The target in assay [6] is T5, EHF (Homo sapiens, UniProt Q9NZC4 1-300).
T5 sequence: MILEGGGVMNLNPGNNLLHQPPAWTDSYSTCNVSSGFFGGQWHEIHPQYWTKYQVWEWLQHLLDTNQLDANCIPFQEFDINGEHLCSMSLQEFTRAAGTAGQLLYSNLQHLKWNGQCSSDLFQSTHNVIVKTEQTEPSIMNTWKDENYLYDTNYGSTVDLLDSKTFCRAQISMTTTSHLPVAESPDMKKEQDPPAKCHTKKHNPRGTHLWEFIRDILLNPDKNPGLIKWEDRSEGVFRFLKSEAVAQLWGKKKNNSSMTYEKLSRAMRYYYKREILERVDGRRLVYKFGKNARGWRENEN
To be noted: protein: recombinant; tags: N-terminal GST; dsDNA, one strand shown. The procedure, abridged: as §1

Assay [7] addresses SPI1 (Homo sapiens, UniProt P17947 1-270). To be noted: protein: recombinant; tags: N-terminal GST; dsDNA, one strand shown. The procedure, abridged:
as §1

Assay [8] has as its target SPIB (Homo sapiens, UniProt Q01892 1-262). To be noted: protein: recombinant; tags: N-terminal GST; dsDNA, one strand shown. The procedure, abridged:
as §1

Assay [9] deals with T6, ELK3 (Homo sapiens, UniProt P41970 1-407).
T6 sequence: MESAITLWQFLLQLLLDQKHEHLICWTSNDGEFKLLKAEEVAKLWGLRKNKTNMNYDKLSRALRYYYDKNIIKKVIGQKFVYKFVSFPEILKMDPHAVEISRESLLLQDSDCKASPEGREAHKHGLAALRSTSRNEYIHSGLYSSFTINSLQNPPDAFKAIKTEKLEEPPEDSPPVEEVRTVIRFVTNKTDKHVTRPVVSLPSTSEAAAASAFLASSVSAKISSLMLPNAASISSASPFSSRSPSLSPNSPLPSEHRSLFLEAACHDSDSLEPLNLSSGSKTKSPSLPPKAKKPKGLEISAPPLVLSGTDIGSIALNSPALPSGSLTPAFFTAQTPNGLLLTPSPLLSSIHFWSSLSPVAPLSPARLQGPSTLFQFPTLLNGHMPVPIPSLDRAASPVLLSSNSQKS
To be noted: protein: recombinant; tags: N-terminal GST; dsDNA, one strand shown. The procedure, abridged: as §1

Assay [10] concerns the target T7, FEV (Homo sapiens, UniProt Q99581 1-238).
T7 sequence: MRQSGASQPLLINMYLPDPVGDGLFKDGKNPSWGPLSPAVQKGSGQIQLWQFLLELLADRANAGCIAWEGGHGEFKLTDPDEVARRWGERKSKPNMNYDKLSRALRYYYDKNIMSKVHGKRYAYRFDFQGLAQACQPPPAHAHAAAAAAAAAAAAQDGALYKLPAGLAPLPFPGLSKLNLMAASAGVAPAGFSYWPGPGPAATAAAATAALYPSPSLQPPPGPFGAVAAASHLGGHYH
To be noted: protein: recombinant; tags: N-terminal GST; dsDNA, one strand shown. The procedure, abridged: as §1

Assay [11] concerns the target ETV5 (Homo sapiens, UniProt P41161 1-510). To be noted: protein: recombinant; tags: N-terminal GST; dsDNA, one strand shown. The procedure, abridged: as §1
Assay [12] deals with HSF1 (Homo sapiens, UniProt Q00613 1-529). To be noted: protein: recombinant; tags: N-terminal GST; chain copies: 3; dsDNA, one strand shown. In a few lines:
as §1

Assay [13] deals with ELF4 (Homo sapiens, UniProt Q99607 1-663). To be noted: protein: recombinant; tags: N-terminal GST; dsDNA, one strand shown. In a few lines: as §1
Assay [14] concerns the target T8, ELK4 (Homo sapiens, UniProt P28324-2 1-405).
T8 sequence: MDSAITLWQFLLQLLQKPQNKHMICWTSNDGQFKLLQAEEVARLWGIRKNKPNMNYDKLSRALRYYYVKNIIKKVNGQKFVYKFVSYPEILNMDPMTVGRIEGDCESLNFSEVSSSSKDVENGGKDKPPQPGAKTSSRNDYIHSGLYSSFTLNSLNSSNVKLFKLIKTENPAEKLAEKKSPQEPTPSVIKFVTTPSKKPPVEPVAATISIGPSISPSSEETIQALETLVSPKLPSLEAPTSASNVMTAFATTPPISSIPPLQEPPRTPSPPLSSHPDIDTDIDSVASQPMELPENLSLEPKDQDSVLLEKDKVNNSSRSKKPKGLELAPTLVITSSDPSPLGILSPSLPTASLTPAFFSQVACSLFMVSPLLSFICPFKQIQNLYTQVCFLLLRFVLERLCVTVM
To be noted: protein: recombinant; tags: N-terminal GST; dsDNA, one strand shown. The procedure, abridged:
as §1

Assay [15] concerns the target T9, ETV2 (Homo sapiens, UniProt O00321 1-342).
T9 sequence: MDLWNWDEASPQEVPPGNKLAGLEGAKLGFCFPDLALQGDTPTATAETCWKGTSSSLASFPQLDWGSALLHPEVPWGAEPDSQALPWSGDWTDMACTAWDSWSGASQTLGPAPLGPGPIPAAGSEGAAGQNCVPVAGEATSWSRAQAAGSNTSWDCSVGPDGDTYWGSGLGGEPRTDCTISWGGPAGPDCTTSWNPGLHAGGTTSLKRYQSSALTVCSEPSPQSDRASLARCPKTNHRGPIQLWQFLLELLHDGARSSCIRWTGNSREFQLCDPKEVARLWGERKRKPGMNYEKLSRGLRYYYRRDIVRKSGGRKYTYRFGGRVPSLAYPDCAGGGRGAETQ
To be noted: protein: recombinant; tags: N-terminal GST; dsDNA, one strand shown. In a few lines:
as §1

Assay [16] deals with T10, ELF3 (Homo sapiens, UniProt P78545 1-371).
T10 sequence: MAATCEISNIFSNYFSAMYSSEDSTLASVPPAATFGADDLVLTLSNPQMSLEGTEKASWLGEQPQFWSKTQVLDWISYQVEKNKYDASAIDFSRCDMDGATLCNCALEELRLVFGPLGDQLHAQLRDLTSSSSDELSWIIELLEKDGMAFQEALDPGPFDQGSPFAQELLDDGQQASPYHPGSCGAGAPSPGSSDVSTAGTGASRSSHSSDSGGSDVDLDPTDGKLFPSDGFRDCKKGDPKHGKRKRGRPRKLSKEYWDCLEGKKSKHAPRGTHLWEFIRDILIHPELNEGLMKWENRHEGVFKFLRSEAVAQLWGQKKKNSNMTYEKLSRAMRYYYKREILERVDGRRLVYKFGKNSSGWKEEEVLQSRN
To be noted: protein: recombinant; tags: N-terminal GST; dsDNA, one strand shown. The procedure, abridged: as §1

The target of assay [17] is CRX (Homo sapiens, UniProt O43186 1-299). To be noted: protein: recombinant; tags: N-terminal GST; dsDNA, one strand shown. In a few lines:
as §1

The target in assay [18] is ETV1 (Homo sapiens, UniProt P50549 1-477). To be noted: protein: recombinant; tags: N-terminal GST; dsDNA, one strand shown. In a few lines:
as §1

ELF4, sequence (Q99607 whole entry): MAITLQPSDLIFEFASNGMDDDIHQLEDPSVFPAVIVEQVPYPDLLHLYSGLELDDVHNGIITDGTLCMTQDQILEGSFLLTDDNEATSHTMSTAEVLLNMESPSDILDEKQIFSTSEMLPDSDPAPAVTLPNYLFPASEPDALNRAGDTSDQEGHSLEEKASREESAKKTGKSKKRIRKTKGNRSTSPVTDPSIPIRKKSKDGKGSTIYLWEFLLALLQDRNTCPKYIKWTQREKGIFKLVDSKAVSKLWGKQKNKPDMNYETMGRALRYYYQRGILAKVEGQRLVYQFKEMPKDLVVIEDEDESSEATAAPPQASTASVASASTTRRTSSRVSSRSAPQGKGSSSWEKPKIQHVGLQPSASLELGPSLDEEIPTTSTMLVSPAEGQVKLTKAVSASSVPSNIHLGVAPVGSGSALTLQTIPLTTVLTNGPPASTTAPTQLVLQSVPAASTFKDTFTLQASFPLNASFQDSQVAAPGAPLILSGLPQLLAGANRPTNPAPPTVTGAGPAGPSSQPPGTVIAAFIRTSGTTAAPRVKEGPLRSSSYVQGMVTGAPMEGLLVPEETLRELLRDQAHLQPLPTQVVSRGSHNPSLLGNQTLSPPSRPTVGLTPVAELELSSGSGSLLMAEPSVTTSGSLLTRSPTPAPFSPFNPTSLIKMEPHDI
ETV5, sequence (P41161 whole entry): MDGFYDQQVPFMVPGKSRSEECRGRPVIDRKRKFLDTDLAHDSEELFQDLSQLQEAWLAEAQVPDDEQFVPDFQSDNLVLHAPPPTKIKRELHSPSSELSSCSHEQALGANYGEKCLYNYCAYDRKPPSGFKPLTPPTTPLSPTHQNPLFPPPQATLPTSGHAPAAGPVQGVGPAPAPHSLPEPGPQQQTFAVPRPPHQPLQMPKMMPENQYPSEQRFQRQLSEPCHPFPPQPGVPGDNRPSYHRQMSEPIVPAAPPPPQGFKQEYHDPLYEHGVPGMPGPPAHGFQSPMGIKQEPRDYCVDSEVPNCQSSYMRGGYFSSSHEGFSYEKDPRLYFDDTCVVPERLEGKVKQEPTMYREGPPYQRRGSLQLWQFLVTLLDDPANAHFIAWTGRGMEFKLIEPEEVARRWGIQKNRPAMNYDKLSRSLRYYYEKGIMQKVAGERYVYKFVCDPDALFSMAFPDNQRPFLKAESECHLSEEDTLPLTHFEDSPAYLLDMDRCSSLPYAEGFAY
SPIB, sequence (Q01892 whole entry): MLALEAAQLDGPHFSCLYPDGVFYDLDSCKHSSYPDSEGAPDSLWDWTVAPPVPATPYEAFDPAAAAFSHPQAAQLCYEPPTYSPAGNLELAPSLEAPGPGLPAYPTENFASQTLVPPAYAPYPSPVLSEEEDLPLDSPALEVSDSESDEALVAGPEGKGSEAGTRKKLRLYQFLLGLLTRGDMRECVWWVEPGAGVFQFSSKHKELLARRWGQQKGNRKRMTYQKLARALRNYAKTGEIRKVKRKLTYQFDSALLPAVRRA
HSF1, sequence (Q00613 whole entry): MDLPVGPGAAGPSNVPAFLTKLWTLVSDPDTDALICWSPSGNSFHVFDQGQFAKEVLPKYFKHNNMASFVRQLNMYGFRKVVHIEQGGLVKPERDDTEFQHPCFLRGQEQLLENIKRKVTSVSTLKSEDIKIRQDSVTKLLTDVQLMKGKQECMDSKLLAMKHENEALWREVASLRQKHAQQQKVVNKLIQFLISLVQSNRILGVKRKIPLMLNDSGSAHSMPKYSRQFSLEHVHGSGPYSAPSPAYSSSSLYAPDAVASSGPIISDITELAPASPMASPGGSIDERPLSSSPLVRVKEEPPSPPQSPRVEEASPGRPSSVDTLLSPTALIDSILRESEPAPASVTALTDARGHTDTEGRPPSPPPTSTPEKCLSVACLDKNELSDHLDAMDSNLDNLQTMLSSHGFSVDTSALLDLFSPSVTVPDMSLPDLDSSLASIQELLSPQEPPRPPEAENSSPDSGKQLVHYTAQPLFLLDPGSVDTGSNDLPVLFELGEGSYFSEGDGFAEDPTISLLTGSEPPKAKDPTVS
ETV1, sequence (P50549 whole entry): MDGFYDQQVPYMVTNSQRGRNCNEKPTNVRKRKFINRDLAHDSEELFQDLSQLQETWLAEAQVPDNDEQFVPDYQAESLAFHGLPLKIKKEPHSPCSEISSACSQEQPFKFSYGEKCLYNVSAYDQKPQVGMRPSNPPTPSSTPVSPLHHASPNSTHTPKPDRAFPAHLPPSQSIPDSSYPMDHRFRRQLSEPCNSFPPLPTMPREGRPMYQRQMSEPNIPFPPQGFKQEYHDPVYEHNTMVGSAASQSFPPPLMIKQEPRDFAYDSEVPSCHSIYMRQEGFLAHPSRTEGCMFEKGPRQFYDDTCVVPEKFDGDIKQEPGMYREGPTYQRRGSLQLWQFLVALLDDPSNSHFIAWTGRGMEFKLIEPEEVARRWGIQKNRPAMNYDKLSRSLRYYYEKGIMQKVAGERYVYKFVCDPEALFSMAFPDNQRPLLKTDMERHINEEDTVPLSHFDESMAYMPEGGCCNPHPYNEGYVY
CRX, sequence (O43186 whole entry): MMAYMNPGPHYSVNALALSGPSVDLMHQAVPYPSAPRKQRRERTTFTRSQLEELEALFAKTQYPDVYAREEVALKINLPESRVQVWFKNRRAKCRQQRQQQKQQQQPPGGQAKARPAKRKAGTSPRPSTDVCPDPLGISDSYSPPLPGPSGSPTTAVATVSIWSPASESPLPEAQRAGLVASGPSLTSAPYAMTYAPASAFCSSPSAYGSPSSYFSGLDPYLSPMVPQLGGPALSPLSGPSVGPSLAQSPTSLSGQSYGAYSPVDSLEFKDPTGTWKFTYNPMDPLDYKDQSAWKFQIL
ELF1, sequence (P32519 whole entry): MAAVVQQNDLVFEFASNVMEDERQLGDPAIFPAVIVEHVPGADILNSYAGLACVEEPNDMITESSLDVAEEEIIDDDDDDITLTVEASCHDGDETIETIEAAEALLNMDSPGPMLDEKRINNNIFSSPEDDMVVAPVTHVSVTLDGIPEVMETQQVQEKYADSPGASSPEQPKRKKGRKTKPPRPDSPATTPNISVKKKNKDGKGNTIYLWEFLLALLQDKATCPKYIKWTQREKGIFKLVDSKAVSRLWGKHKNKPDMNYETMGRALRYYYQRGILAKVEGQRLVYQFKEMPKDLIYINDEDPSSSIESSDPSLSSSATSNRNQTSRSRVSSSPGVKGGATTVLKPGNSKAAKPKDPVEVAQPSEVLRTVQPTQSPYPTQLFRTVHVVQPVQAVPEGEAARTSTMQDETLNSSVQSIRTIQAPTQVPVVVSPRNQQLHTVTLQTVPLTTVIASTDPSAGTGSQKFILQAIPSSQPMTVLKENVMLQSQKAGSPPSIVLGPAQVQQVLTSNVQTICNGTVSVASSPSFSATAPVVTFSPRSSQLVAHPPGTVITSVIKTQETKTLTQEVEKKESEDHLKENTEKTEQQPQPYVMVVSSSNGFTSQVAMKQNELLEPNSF

Turning to ATTAGG, the binding signal in [1] was 1.06 fold enrichment (6-mer frequency, TF over GST control); in assay [2] it was 1.06 fold enrichment (6-mer frequency, TF over GST control); in [3], 1.1 fold enrichment (6-mer frequency, TF over GST control); in assay [4], 1.05 fold enrichment (6-mer frequency, TF over GST control); in assay [5], 1.06 fold enrichment (6-mer frequency, TF over GST control); in [6], 1.1 fold enrichment (6-mer frequency, TF over GST control). The binding signal is 1.07 fold enrichment (6-mer frequency, TF over GST control) in assay [7]; 1.06 fold enrichment (6-mer frequency, TF over GST control) in assay [8]; 1.1 fold enrichment (6-mer frequency, TF over GST control) in assay [9]; 1.01 fold enrichment (6-mer frequency, TF over GST control) in [10]; 1.11 fold enrichment (6-mer frequency, TF over GST control) in assay [11]; 1.57 fold enrichment (6-mer frequency, TF over GST control) in [12]. For the same sequence, the binding signal is 1.07 fold enrichment (6-mer frequency, TF over GST control) in assay [13]; 1.06 fold enrichment (6-mer frequency, TF over GST control) in assay [14]; 1.05 fold enrichment (6-mer frequency, TF over GST control) in assay [15]; 1.04 fold enrichment (6-mer frequency, TF over GST control) in assay [16]; 2.38 fold enrichment (6-mer frequency, TF over GST control) in assay [17]; 1.01 fold enrichment (6-mer frequency, TF over GST control) in assay [18].
